This is an account of results in paper PMC7862700, “An all-to-all approach to the identification of sequence-specific readers for epigenetic DNA modifications on cytosine”.

Common to all, as to assay: DAPPL (digital affinity profiling via proximity ligation, sequencing); 10 mM Tris-HCl pH 7.5, 50 mM NaCl, 1 mM DTT, 4% glycerol, room temperature, 30 min; GST-TFs on glutathione beads, 16-mer random dsDNA library, 0.1% formaldehyde crosslink after washing; high values mean tight binding
The target of one experiment is T1, FEV (Homo sapiens, UniProt Q99581 1-238).
T1 sequence: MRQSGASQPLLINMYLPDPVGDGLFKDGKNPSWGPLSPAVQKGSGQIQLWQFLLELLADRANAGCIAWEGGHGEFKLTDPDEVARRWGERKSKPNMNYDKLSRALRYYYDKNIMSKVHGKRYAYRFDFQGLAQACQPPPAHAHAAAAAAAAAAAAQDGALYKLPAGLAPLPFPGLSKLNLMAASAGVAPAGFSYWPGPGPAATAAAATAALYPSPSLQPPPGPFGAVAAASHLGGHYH
The settings on record: protein: recombinant; tags: N-terminal GST; dsDNA, one strand shown. The gist of the method: (§1)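 Human transcription factors were made in yeast as GST fusions, captured on glutathione beads and barcoded with DNA. With a tag-only sample included, the pool was incubated with 200 nmole of a random double-stranded 16-mer DNA library in Tris/NaCl/DTT/glycerol buffer at room temperature for 30 min, then crosslinked with 0.1% formaldehyde after washing, ligated by proximity, amplified and sequenced. For binding signal, each hexamer's read frequency for a factor is divided by its frequency for the tag-only sample.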

The target in another experiment is ETV5 (Homo sapiens, UniProt P41161 1-510). The settings on record: protein: recombinant; tags: N-terminal GST; dsDNA, one strand shown. The gist of the method: as §1
Chain of ETV5 (P41161 whole entry): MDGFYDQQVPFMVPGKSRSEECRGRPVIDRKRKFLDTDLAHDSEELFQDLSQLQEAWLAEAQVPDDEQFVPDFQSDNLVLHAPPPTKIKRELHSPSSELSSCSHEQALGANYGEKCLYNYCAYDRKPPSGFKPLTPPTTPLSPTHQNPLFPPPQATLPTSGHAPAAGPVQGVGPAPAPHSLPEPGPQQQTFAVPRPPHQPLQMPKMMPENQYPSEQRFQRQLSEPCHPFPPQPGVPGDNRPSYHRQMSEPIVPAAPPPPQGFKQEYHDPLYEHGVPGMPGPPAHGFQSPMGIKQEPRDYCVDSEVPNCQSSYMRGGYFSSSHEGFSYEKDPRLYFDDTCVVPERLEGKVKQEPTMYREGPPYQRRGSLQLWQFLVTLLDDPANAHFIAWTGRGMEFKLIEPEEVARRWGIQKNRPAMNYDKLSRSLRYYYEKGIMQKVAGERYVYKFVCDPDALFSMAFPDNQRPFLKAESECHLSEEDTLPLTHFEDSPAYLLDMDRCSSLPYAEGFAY
Another experiment addresses HSF1 (Homo sapiens, UniProt Q00613 1-529). The settings on record: protein: recombinant; tags: N-terminal GST; chain copies: 3; dsDNA, one strand shown. The gist of the method: as §1
The target of a further experiment is T2, SPIC (Homo sapiens, UniProt Q8N5J4 1-248).
T2 sequence: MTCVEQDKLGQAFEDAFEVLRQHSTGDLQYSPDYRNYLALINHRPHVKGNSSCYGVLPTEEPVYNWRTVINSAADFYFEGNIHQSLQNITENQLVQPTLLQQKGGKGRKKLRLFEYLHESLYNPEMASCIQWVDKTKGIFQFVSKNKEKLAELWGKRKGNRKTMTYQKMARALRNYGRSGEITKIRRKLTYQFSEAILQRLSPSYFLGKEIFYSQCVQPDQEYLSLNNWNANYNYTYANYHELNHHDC
The note with it: protein: recombinant; tags: N-terminal GST; dsDNA, one strand shown. In a few lines: as §1

The target of another experiment is ELF4 (Homo sapiens, UniProt Q99607 1-663). The note with it: protein: recombinant; tags: N-terminal GST; dsDNA, one strand shown. The gist of the method:
as §1

The target of a further experiment is T3, ELK4 (Homo sapiens, UniProt P28324-2 1-405).
T3 sequence: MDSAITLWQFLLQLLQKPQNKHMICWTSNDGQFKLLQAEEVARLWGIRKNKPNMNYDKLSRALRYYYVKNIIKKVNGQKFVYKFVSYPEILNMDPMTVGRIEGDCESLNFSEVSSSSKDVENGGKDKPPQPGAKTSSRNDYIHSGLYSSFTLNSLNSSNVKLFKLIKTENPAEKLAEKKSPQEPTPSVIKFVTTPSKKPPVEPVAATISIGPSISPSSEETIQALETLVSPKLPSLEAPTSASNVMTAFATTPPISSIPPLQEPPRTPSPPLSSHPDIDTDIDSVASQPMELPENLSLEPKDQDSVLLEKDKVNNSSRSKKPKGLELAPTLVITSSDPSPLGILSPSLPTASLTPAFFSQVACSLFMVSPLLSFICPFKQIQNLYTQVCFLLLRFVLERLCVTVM
The settings on record: protein: recombinant; tags: N-terminal GST; dsDNA, one strand shown. The gist of the method:
as §1

Another experiment deals with T4, ETV2 (Homo sapiens, UniProt O00321 1-342).
T4 sequence: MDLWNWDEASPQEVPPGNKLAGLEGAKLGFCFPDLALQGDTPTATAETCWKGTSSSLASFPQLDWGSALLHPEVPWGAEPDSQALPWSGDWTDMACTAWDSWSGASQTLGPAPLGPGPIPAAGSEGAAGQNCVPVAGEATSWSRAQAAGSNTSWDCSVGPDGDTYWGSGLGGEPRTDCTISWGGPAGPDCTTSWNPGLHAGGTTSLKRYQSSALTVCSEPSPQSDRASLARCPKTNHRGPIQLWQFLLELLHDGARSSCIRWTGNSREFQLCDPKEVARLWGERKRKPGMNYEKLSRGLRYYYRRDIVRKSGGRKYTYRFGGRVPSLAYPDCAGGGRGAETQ
The note with it: protein: recombinant; tags: N-terminal GST; dsDNA, one strand shown. In a few lines: as §1

A further experiment deals with T5, ELF3 (Homo sapiens, UniProt P78545 1-371).
T5 sequence: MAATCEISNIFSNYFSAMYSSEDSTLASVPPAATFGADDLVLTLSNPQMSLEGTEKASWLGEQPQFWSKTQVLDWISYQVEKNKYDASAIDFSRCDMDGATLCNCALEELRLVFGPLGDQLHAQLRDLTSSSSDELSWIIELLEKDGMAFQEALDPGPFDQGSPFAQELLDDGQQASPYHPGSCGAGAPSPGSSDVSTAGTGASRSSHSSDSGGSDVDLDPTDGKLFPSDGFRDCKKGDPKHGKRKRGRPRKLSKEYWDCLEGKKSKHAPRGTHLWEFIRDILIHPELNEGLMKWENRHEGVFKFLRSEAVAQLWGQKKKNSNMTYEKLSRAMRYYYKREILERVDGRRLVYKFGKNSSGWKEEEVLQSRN
The settings on record: protein: recombinant; tags: N-terminal GST; dsDNA, one strand shown. In a few lines: as §1

A further experiment has as its target CRX (Homo sapiens, UniProt O43186 1-299). The settings on record: protein: recombinant; tags: N-terminal GST; dsDNA, one strand shown. The gist of the method: as §1
For the next experiment, the target named is ETV1 (Homo sapiens, UniProt P50549 1-477). The settings on record: protein: recombinant; tags: N-terminal GST; dsDNA, one strand shown. In a few lines: as §1
Chain of ETV1 (P50549 whole entry): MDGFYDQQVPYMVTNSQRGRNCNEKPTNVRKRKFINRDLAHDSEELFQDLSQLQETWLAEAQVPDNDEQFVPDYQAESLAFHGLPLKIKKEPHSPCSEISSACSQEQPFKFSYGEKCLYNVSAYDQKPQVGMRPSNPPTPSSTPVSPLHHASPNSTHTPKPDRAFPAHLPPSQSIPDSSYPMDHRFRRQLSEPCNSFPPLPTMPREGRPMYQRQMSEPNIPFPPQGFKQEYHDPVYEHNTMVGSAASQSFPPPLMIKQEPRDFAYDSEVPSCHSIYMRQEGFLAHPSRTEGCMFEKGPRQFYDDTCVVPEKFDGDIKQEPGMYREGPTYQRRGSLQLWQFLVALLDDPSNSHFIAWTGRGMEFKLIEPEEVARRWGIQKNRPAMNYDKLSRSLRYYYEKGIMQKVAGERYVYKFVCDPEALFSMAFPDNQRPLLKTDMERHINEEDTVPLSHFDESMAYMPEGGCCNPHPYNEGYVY
Another experiment deals with T6, ERF (Homo sapiens, UniProt P50548 1-548).
T6 sequence: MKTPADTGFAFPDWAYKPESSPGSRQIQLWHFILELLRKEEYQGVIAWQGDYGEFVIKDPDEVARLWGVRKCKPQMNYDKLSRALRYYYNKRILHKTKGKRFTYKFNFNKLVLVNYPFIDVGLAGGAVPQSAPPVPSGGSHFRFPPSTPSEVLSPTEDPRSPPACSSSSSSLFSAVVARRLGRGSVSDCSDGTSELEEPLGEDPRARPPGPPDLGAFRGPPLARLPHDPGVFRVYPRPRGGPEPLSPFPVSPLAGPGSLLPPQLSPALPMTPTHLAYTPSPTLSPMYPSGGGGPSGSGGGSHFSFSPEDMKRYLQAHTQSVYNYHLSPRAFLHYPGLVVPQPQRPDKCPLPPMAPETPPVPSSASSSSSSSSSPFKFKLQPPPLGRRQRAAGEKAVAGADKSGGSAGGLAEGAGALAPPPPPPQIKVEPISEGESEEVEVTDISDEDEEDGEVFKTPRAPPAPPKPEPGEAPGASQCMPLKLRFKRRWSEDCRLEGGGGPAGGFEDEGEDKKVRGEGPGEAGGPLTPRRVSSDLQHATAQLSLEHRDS
The note with it: protein: recombinant; tags: N-terminal GST; dsDNA, one strand shown. The gist of the method: as §1

A further experiment concerns the target T7, ETV3L (Homo sapiens, UniProt Q6ZN32 1-361).
T7 sequence: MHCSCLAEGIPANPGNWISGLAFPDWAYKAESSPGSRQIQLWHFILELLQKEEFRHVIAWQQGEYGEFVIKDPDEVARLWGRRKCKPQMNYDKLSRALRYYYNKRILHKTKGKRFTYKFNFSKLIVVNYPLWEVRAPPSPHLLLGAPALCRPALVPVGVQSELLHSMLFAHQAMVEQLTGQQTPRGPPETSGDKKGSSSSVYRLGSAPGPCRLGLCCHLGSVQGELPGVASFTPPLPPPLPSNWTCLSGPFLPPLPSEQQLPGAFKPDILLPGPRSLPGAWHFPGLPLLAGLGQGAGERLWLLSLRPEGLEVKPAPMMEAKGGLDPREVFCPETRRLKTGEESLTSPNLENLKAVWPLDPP
The note with it: protein: recombinant; tags: N-terminal GST; dsDNA, one strand shown. The gist of the method: as §1

The next experiment concerns the target T8, ETS2 (Homo sapiens, UniProt P15036 1-469).
T8 sequence: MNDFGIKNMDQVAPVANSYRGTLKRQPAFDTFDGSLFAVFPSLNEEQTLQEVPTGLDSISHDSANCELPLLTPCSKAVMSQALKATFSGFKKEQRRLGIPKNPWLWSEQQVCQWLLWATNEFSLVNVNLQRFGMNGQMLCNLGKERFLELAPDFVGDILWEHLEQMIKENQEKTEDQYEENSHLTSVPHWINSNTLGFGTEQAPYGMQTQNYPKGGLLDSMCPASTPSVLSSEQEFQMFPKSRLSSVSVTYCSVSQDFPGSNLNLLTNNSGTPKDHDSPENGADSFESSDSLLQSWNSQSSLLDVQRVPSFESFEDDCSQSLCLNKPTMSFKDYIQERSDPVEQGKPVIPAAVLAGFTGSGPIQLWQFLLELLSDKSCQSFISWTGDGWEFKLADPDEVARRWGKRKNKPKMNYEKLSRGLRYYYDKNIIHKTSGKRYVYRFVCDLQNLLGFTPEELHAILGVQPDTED
The settings on record: protein: recombinant; tags: N-terminal GST; dsDNA, one strand shown. The gist of the method: as §1

For another experiment, the target named is T9, SPDEF (Homo sapiens, UniProt O95238 1-335).
T9 sequence: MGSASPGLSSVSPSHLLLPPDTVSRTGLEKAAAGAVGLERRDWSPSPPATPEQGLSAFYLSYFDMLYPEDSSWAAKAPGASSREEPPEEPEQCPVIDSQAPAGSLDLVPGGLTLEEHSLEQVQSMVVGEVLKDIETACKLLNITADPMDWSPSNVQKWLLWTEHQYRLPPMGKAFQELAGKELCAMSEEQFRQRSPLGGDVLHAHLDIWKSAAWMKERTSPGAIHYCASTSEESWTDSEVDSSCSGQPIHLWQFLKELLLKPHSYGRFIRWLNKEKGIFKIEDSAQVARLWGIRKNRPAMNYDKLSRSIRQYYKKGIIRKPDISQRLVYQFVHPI
The settings on record: protein: recombinant; tags: N-terminal GST; dsDNA, one strand shown. The gist of the method: as §1

The next experiment has as its target T10, ETV7 (Homo sapiens, UniProt Q9Y603 1-341).
T10 sequence: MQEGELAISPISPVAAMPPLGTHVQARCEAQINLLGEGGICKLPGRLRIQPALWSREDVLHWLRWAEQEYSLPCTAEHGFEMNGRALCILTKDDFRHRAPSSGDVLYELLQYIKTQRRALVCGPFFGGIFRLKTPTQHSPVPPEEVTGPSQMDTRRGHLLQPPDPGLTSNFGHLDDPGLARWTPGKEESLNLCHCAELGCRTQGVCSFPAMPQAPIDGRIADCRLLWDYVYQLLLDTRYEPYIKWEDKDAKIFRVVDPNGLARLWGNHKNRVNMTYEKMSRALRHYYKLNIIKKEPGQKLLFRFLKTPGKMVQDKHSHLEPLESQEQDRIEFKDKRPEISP
The note with it: protein: recombinant; tags: N-terminal GST; dsDNA, one strand shown. In a few lines: as §1

A further experiment concerns the target T11, ELF5 (Homo sapiens, UniProt Q9UKW6-2 1-255).
T11 sequence: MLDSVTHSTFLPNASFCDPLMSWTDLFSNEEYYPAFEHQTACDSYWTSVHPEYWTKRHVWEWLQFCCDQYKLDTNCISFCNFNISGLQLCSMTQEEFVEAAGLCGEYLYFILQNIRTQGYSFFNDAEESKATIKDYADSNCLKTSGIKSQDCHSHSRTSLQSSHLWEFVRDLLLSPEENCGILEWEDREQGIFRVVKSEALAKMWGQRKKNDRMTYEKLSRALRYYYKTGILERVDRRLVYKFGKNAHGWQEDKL
The note with it: protein: recombinant; tags: N-terminal GST; dsDNA, one strand shown. In a few lines: as §1

The next experiment has as its target T12, ETV3 (Homo sapiens, UniProt P41162-2 1-143).
T12 sequence: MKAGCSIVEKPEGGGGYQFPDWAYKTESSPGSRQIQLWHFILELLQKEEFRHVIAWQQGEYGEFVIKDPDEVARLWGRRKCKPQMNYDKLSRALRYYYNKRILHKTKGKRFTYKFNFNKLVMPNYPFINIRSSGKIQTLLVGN
The note with it: protein: recombinant; tags: N-terminal GST; dsDNA, one strand shown. The gist of the method:
as §1

Another experiment deals with ETV6 (Homo sapiens, UniProt P41212 1-452). The settings on record: protein: recombinant; tags: N-terminal GST; dsDNA, one strand shown. The gist of the method:
as §1

Chain of ETV6 (P41212 whole entry): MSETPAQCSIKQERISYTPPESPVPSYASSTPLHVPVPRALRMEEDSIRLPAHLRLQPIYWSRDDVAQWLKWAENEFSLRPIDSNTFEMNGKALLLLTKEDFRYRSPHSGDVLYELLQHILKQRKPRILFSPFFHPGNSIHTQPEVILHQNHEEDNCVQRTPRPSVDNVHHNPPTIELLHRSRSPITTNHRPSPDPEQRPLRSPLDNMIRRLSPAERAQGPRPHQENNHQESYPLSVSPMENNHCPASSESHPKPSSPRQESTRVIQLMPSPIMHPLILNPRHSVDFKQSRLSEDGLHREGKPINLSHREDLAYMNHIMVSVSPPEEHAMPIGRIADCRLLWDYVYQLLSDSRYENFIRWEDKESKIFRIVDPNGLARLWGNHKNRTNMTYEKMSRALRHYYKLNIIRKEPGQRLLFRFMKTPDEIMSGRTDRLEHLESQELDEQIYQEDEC
Chain of ELF4 (Q99607 whole entry): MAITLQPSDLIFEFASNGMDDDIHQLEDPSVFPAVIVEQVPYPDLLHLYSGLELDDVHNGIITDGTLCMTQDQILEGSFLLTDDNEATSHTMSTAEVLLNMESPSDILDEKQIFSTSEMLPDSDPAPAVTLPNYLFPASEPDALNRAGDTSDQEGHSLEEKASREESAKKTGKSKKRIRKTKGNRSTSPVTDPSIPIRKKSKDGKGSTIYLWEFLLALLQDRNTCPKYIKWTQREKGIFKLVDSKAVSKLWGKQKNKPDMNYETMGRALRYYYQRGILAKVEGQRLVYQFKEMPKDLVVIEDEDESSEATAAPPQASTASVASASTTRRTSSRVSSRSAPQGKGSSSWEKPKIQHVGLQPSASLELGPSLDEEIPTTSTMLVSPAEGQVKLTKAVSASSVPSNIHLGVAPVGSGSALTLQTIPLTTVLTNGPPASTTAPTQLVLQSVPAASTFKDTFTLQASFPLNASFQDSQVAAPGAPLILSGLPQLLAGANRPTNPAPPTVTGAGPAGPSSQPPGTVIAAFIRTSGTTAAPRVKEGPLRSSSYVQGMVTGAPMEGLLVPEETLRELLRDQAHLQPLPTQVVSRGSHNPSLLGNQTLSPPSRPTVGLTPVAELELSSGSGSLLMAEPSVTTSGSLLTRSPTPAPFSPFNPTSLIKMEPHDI
Chain of HSF1 (Q00613 whole entry): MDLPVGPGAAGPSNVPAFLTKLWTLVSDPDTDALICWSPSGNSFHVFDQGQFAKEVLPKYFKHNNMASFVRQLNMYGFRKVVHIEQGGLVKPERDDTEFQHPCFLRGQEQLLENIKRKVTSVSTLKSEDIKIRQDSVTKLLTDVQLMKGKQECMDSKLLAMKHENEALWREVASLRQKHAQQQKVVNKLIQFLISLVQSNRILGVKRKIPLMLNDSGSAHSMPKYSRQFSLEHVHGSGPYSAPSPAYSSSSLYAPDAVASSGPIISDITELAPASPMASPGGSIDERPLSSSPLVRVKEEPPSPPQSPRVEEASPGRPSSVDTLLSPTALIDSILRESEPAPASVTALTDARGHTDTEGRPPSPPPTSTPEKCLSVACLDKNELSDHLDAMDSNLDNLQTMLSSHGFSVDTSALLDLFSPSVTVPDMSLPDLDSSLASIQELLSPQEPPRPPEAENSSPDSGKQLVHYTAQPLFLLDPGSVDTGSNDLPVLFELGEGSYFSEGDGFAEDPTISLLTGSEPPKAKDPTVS
Chain of CRX (O43186 whole entry): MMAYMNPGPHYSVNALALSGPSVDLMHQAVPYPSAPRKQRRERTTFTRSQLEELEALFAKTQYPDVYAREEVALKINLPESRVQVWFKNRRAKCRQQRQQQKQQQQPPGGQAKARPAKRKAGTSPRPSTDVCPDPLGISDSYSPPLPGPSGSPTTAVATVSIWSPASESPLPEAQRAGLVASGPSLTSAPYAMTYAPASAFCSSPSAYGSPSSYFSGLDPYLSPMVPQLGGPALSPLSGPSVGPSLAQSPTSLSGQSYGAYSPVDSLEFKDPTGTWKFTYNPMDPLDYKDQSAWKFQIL

Regarding ACGAAA, the binding signal with FEV was 1.15 fold enrichment (6-mer frequency, TF over GST control); with ETV5, 1.15 fold enrichment (6-mer frequency, TF over GST control); with HSF1, 1.44 fold enrichment (6-mer frequency, TF over GST control); with SPIC, 1.02 fold enrichment (6-mer frequency, TF over GST control); with ELF4, 1.16 fold enrichment (6-mer frequency, TF over GST control); with ELK4 it was 1.24 fold enrichment (6-mer frequency, TF over GST control). The binding signal with ETV2 is 1.13 fold enrichment (6-mer frequency, TF over GST control); with ELF3, 1.19 fold enrichment (6-mer frequency, TF over GST control); in the experiment with CRX it was 1.09 fold enrichment (6-mer frequency, TF over GST control); in the experiment with ETV1, 1.12 fold enrichment (6-mer frequency, TF over GST control); in the experiment with ERF it was 1.34 fold enrichment (6-mer frequency, TF over GST control); with ETV3L, 1.13 fold enrichment (6-mer frequency, TF over GST control). Moreover, the binding signal in the experiment with ETS2 was 1.15 fold enrichment (6-mer frequency, TF over GST control); with SPDEF, 1.18 fold enrichment (6-mer frequency, TF over GST control); with ETV7, 1.23 fold enrichment (6-mer frequency, TF over GST control); with ELF5 it was 1.09 fold enrichment (6-mer frequency, TF over GST control); in the experiment with ETV3 it was 1.03 fold enrichment (6-mer frequency, TF over GST control); with ETV6, 1.13 fold enrichment (6-mer frequency, TF over GST control).
